# Laboratory results published in publication PMC6212833.
# In all, about 2,000 compounds were measured (“B-score”: median about -0.0024, highest 2% from about 4 on). This is one part of a sample in which the highest values are shown more often than they occur.
# System: Balamuthia mandrillaris (ATCC PRA-291) trophozoites, axenic culture
# Test: primary screen, b score
# Settings: 20 µM
# In short: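 Trophozoites (3,000/well) in axenic medium exposed to library drugs at 20 µM in 0.2% DMSO for 72 h; viability by CellTiter Glo luminescence at 2, 4 and 8 h. Controls: vehicle and freeze-thaw amoeba lysate; B-score corrects row, column and edge effects.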
row,Structure (SMILES),B-score
1,CCN1CCN(c2cc3c(cc2F)c(=O)c(C(=O)O)cn3C2CC2)CC1,-2.37
2,CO/N=C(\C(=O)N[C@@H]1C(=O)N2C(C(=O)O)=C(COC(C)=O)CS[C@H]12)c1csc(N)n1,2.94
3,N[C@@H](Cc1ccccc1)C(=O)O,-1.27
4,C#CC1(O)CCC2C3CCC4=C/C(=N/O)CCC4C3CCC21CC (stereo not drawn),-0.44
5,CC(C)(O)c1ccccc1CC[C@@H](SCC1(CC(=O)O)CC1)c1cccc(/C=C/c2ccc3ccc(Cl)cc3n2)c1,-1.02
6,Oc1c(Cl)cc(Cl)cc1Sc1cc(Cl)cc(Cl)c1O,-2.1
7,CC(=O)OCC1=C(C(=O)O)N2C(=O)[C@@H](NC(=O)CC#N)[C@H]2SC1,-1.27
8,CC(=O)OCC1=C(C(=O)O)N2C(=O)[C@@H](NC(=O)CSc3ccncc3)[C@H]2SC1,-1.22
9,CC(=O)OCC1=C(C(=O)O)N2C(=O)[C@@H](NC(=O)Cc3cccs3)[C@H]2SC1,4.7
10,Cc1cn([C@H]2C[C@H](N=[N+]=[N-])[C@@H](CO)O2)c(=O)[nH]c1=O [735592-L3],-1.48
11,CC(C)(C)NC(=O)[C@H]1C[C@@H]2CCCC[C@@H]2CN1C[C@@H](O)[C@H](Cc1ccccc1)NC(=O)[C@@H](CC(N)=O)NC(=O)c1ccc2ccccc2n1,-1.24
12,NC[C@@H]1O[C@H](O[C@@H]2[C@@H](CO)OC(O[C@@H]3[C@@H](O)[C@H](N)C[C@H](N)[C@H]3OC3O[C@H](CN)[C@@H](O)[C@H](O)[C@H]3N)[C@@H]2O)[C@H](N)[C@@H](O)[C@@H]1O (stereo partly drawn),0.82
13,CC[C@H]1OC(=O)[C@H](C)[C@@H](O[C@H]2C[C@@](C)(OC)[C@@H](O)[C@H](C)O2)[C@H](C)[C@@H](O[C@@H]2O[C@H](C)C[C@H](N(C)C)[C@H]2O)[C@](C)(O)C[C@@H](C)/C(=N\OCOCCOC)[C@H](C)[C@@H](O)[C@]1(C)O,0.27
14,CCC1=C(C)CN(C(=O)NCCc2ccc(S(=O)(=O)NC(=O)N[C@H]3CC[C@H](C)CC3)cc2)C1=O,1.92
15,O=C(O)C[C@H](O)C[C@H](O)/C=C/c1c(C2CC2)nc2ccccc2c1-c1ccc(F)cc1,-0.609
16,CC(C)c1nc(N(C)S(C)(=O)=O)nc(-c2ccc(F)cc2)c1/C=C/[C@@H](O)C[C@@H](O)CC(=O)O,3.13
17,COCc1c(C(C)C)nc(C(C)C)c(/C=C/[C@@H](O)C[C@@H](O)CC(=O)O)c1-c1ccc(F)cc1,13.3
18,CC(C)NC[C@H](O)COc1cccc2ccccc12,-4.66
19,CC(C)NCC(O)COc1cccc2ccccc12 (stereo not drawn),0.797
20,CC[N+](CC)(CC)CCOc1cccc(OCC[N+](CC)(CC)CC)c1OCC[N+](CC)(CC)CC,5.36
21,CC(Cc1ccccc1)(NC(=O)CN)c1ccccc1 (stereo not drawn),1.27
22,CC[C@H]1CN2CCC1C[C@@H]2[C@@H](O)c1ccnc2ccc(OC)cc12 (stereo partly drawn),0.0568
23,CCCCC1(COC(=O)CCC(=O)O)C(=O)N(c2ccccc2)N(c2ccccc2)C1=O,-1.04
24,O=C1CC[C@@H](N2C(=O)c3ccccc3C2=O)C(=O)N1,-1.22
